Laboratory results from ChEMBL document CHEMBL1857833, “Screening and optimization of specific chemical series against human African Trypanosomiasis (HAT)”.
Several values for one entry are separate records, joined by “and”; a condition that tells them apart may be missing. Equal entries are not always repeated. The whole screen tested about 4,400 compounds, of which about 390 (8.9%) showed an effect of 50% or more. The sample holds strong results, similar compounds and a random draw of the others, so the mix is not that of the screen.

tested on: Trypanosoma brucei; experiment: DNDI: Inhibition of Human African Trypanosomiasis, SBRI 427, in vitro at 2 ug.mL-1; format: functional

Compound | % inhibition
O/N=C(/c1cccnc1OCc1ccccc1F)n1ccnc1 | -10%
Brc1ccccc1-c1nc(CNC2CCCCCCCCCCC2)co1 | 59%
Cc1cc(C)cc(CN/C(=N\O)c2ccnc(Oc3cccc(F)c3)c2)c1 | 11%
COc1ccccc1CN/C(=N\O)c1ccc(C)nc1Oc1ccc(C)cc1OC | 11%
COC(=O)C1CCN(/C(=N\O)c2ccc(C)nc2Oc2cccc3cnccc23)CC1 | 21%
CCC(CC)N/C(=N\O)c1cccnc1Oc1c(F)cccc1F | 99%
CCOc1ccccc1CN/C(=N\O)c1cccnc1Oc1ccccc1SC | 100%
COCCN(/C(=N\O)c1ccc(C)nc1Oc1ccc(SC)c(C)c1)C(C)C | 9%
CC1CCCCN1CCCNCc1coc(-c2ccc(Cl)cc2Cl)n1 (configuration not stated) | 99%
C=CCN(C)Cc1coc(-c2ccc(OC)cc2)n1 | 18%
CC(C)COc1ncccc1/C(=N/O)NC1CCC1 | 97%
COc1cc(C)ccc1Oc1nc(C)ccc1/C(=N/O)NCC1CCCO1 (configuration not stated) | 15%
CCC(NCc1coc(-c2ccc(Br)cc2)n1)c1ccccc1 (configuration not stated) | -22% and -13%
COc1ccccc1CN/C(=N\O)c1cccnc1Oc1cccc(C)c1C | 7%
O/N=C(\NCc1cccs1)c1cccnc1OCc1ccccc1 | 10%
CCOc1ccccc1-c1nc(CNC2C[C@H]3CC[C@@H]2C3)co1 (some centres not stated) | 28%
COCCN(Cc1coc(-c2cccc3ccccc23)n1)C(C)C | 6%
CCOc1ccccc1-c1nc(CN(CC)C2CCN(Cc3ccccc3)C2)co1 (configuration not stated) | -5%
COC(=O)C1CCN(Cc2coc(-c3ccc(O)cc3)n2)CC1 | -3%
CC1CC(N/C(=N\O)c2ccnc(Oc3cc(Cl)ccc3Cl)c2)CC(C)(C)C1 (configuration not stated) | 9%
Cc1cc(C)cc(Oc2ccc(/C(=N/O)NC3CCC(C)CC3)cn2)c1 (configuration not stated) | 82%
COc1ccc(CNCc2coc(-c3ccc(C(C)(C)C)cc3)n2)c(OC)c1 | 69%
CCC(C)(C)N/C(=N\O)c1ccc(Oc2ccc3oc4ccccc4c3c2)nc1 | 97%
CCc1ccc(Oc2ncccc2/C(=N/O)NCCN(C)C)cc1 | 5%
Cc1cc(Oc2ccc(/C(=N/O)NC3CCC(C)CC3)cn2)cc(C(C)C)c1 (configuration not stated) | 19%
O/N=C(/c1ccc(Oc2cccc3c2CCCC3)nc1)N1CCN(c2ccc(F)cc2)CC1 | 26%

Compound | % inhibition
C=CCN1CCN(/C(=N\O)c2cccnc2OCC(F)(F)F)CC1 | 7%
Cc1ccc(Oc2ncccc2/C(=N/O)NCc2cc(F)ccc2F)c2c1CCC2 | 28%
O/N=C(/c1cccnc1Oc1ccc(F)cc1)N1CCCCCC1 | 1%
COc1cc(CNCc2coc(-c3ccccc3Br)n2)cc(OC)c1OC | -33%
CCC(CC)N/C(=N\O)c1ccc(Oc2cc(C)cc(C(C)C)c2)nc1 | -7%
O/N=C(\NCC1CCCO1)c1cccnc1Oc1ccc(-n2cncn2)cc1 (configuration not stated) | 24%
C#CCNCc1coc(-c2cccc(C)c2)n1 | 24%
CC(C)(C)CN/C(=N\O)c1ccc(Oc2cc(Cl)ccc2Cl)nc1 | 99%
Cc1ccc(/C(=N/O)NCc2cc(F)cc(F)c2)c(Oc2cccc(F)c2)n1 | 28%
CCC(CC)N/C(=N\O)c1ccc(Oc2ccc3ccccc3c2)nc1 | 32%
CC1CC(C)CN(/C(=N\O)c2ccc(Oc3cccc4cccnc34)nc2)C1 (configuration not stated) | -24%
COc1ccc(Oc2ncccc2/C(=N/O)N(C)C2CCCCC2)cc1 | -15%
COc1ccc(Oc2nc(C)ccc2/C(=N/O)N(C)c2ccccc2)cc1 | -6%
O/N=C(\NCc1ccccc1F)c1ccnc(Oc2ccc(F)c(Cl)c2)c1 | 44%
O/N=C(\NCc1cc(F)ccc1F)c1ccc(Oc2ccc(Cl)cc2)nc1 | -8%
Cc1ccc(/C(=N/O)N2CCC=N2)c(Oc2cccc(F)c2)n1 | 21%
O/N=C(\NCC1CCCCC1)c1cccnc1Oc1c(F)cccc1F | 99%
COc1ccc(-c2nc(CNC(C)c3cccc4ccccc34)co2)cc1 (configuration not stated) | 13%
N#CCCN(Cc1coc(-c2ccc(F)cc2)n1)c1ccccc1 | -10%
COc1ccc(CNCc2coc(-c3ccc(C(F)(F)F)cc3)n2)c(OC)c1 | 11%
CCCN(Cc1coc(-c2cccc(F)c2)n1)CC1CC1 | 17%
COc1ccc(CCN(C)Cc2coc(-c3ccc(Br)cc3)n2)cc1OC | 65%
O/N=C(\NCc1cc(F)ccc1F)c1cccnc1Oc1ccc(Cl)cc1 | 12%
CCOc1ccccc1CN/C(=N\O)c1ccc(C)nc1Oc1ccc(SC)c(C)c1 | -24%
O=C(c1ccco1)N1CCN(Cc2coc(-c3ccccc3F)n2)CC1 | 4%
CCC(C)(C)N/C(=N\O)c1ccc(C)nc1Oc1cc(Cl)ccc1Cl | 63%

Compound | % inhibition
COc1ccc(-c2nc(Cn3ccnc3C(C)C)co2)cc1 | 29%
COc1ccc(N2CCN(Cc3coc(-c4ccccc4Cl)n3)CC2)cc1 | -8%
Fc1ccc(-c2nc(CN3CCN(c4ccc(F)cc4)CC3)co2)cc1 | 52%
COc1ccc(-c2nc(CNC[C@@H]3CCCO3)co2)cc1 | 16%
O/N=C(/c1cccnc1OCc1ccccc1F)N1CCCc2ccccc21 | -20%
CC(C)COc1ncccc1/C(=N/O)Nc1ccc(C(C)C)cc1 | 2%
Cc1ccc(/C(=N/O)N2CCN(C)CC2)c(Oc2cc(Cl)ccc2Cl)n1 | 5%
CCOC(=O)C1CCCN(Cc2coc(-c3cc(OC)c(OC)c(OC)c3)n2)C1 (configuration not stated) | -16%
CSc1ccc(Oc2nc(C)ccc2/C(=N/O)NC2CC(C)CC(C)(C)C2)cc1 (configuration not stated) | 10%
CCOc1ccccc1CN/C(=N\O)c1ccnc(Oc2ccc(Cl)cc2)c1 | 7%
Cc1ccccc1CN/C(=N\O)c1cccnc1OCC(C)C | 11%
Cc1ccc(-c2nc(Cn3nc(N)cc3C)co2)cc1 | 99%
CN(C)CCNCc1coc(-c2cccc3ccccc23)n1 | 22%
c1ccc2c(-c3nc(CN4CCC(N5CCCC5)CC4)co3)cccc2c1 | 35%
Cc1cn(Cc2coc(-c3ccc(C(F)(F)F)cc3)n2)c(C)n1 | 2%
Cc1ccc(Oc2nc(C)ccc2/C(=N/O)NC2CC2)cc1 | 30%
Cc1ccc(-c2nc(CNC(C)C3CCCCC3)co2)cc1 (configuration not stated) | 25%
O/N=C(\NCc1cccnc1)c1cccnc1Oc1ccccc1 | 8%
COc1cc(C)ccc1Oc1nc(C)ccc1/C(=N/O)Nc1ccc(C(C)C)cc1 | 8%
O/N=C(\NCc1cccs1)c1ccc(Oc2cccc(F)c2)nc1 | 75%
Cc1cc(Oc2ccc(/C(=N/O)NCc3cc(F)cc(F)c3)cn2)cc(C(C)C)c1 | 17%
CCOc1ccccc1-c1nc(CN(C)Cc2cccc3ccccc23)co1 | 15%
COc1ccc(-c2nc(CN3C(C)C=CC3C)co2)cc1 (configuration not stated) | 1%
Brc1ccc(-c2nc(CN3CCCC3)co2)cc1 | 1%
Cc1cc(C)cc(CN/C(=N\O)c2cccnc2OCC(C)C)c1 | 92%
